The values below come from PubChem BioAssay (NCATS).

Unmarked numbers belong to inactive results. Inconclusive results are not listed. Calls of active or inactive are those of the source. Unless noted, calls come from the whole dose curve; as a rule, active = well fitted curve in the direction sought with a large enough effect; inconclusive = small, poorly fitted or top-dose-only effect, or another doubt; inactive = no such curve, though single readings can be large; an effect the other way counts as inactive or inconclusive.

Experiment [1] deals with T1, Tyrosine-protein phosphatase non-receptor type substrate 1 (Homo sapiens) + Leukocyte surface antigen CD47 (Homo sapiens) (UniProt P78324+Q08722). Put plainly: CD47-SIRPalpha protein protein interaction - HTRF assay qHTS validation (AID 1347058; active = well fitted curve in the direction sought with a large enough effect in the signal ratio, not every such curve was filed as active; the % refers to the signal ratio; note: series mostly up to about 38 µM; 0% is about no effect). The procedure, abridged:
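Soluble extracellular domains (6His-CD47, Avi-tag-biotinylated SIRPalpha) in PBS pH 7.4 with 0.05% IGEPAL CA-630. Compounds were preincubated 30 min at RT with CD47 and anti-His-Eu, then SIRPalpha and SAV-XL665 were added. TR-FRET 665/615 ratio.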

The target in experiment [2] is Parathyroid hormone/parathyroid hormone-related peptide receptor (Homo sapiens) (UniProt Q03431). As to the kind of experiment: qHTS for PTHR1 Agonists: Optimization Screen against the NCGC LOPAC library (AID 1347079).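 Note: GloSensor cAMP luminescence in HEK-293 GP2 cells expressing human PTHR1 with IBMX; 0% is about no effect.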 The procedure, abridged: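 Signal increase flags agonism. GP2 cells, derived from HEK-293, express human PTHR1 and a GloSensor cAMP construct.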
(In general: qHTS replaces the single test concentration by a dilution series.)

Experiment [3] is described as follows: qHTS of pediatric cancer cell lines to identify multiple opportunities for drug repurposing: Primary screen for TC32 cells (AID 1347089). Note: % is set by controls: 0 for no effect and ±100 for the full control effect; nearly all actives have a fitted effect of over 60% in size. A digest of the protocol:
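Luminescent CellTiter-Glo read-out of metabolically active TC32 cells after 48 h compound exposure. Primary: MIPE 11-point, 0.78 nM–46 µM; NPC 8-point, 0.59 nM–46 µM. Confirmatory: 11-point dilutions.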

Experiment [4] can be described thus: qHTS of pediatric cancer cell lines to identify multiple opportunities for drug repurposing: Primary screen for DAOY cells (AID 1347090).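 Note: series mostly up to about 46 µM; plate controls were DMSO for no effect and bortezomib for full effect; nearly all actives have a fitted effect of over 55% in size.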 The procedure, abridged: (§1)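 Viability measured as metabolically active cells via CellTiter-Glo luminescence following 48 hours of compound exposure, 11-point dilutions in confirmatory testing. 500-1,000 cells/well plated 5 hours before dosing; controls were DMSO and 2.3 µM bortezomib.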

Experiment [5] in a line: qHTS of pediatric cancer cell lines to identify multiple opportunities for drug repurposing: Primary screen for SJ-GBM2 cells (AID 1347091).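 For activity change, negative = cytotoxic: plate controls were DMSO neutral control for no effect and bortezomib for full effect.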 Note: potency is the fitted concentration of half-maximal effect. A digest of the protocol: as §1
A short description of experiment [6]: qHTS of pediatric cancer cell lines to identify multiple opportunities for drug repurposing: Primary screen for A673 cells (AID 1347092). For activity change, negative = cytotoxic: % is set by controls: 0 for no effect and ±100 for the full control effect. Note: nearly all actives have a fitted effect of over 45% in size. Note: potency is the fitted concentration of half-maximal effect. The procedure, abridged:
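A673 cells (500-1,000 cells/well in growth media) were pre-incubated 5 h at 37 degrees C, then exposed to compounds for 48 h. Viability was read as CellTiter-Glo luminescence; concentration-response curves came directly from the primary screen.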

A short description of experiment [7]: qHTS of pediatric cancer cell lines to identify multiple opportunities for drug repurposing: Primary screen for SK-N-MC cells (AID 1347093).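 For activity change, negative = cytotoxic: series mostly up to about 46 µM; plate controls were DMSO neutral control for no effect and bortezomib for full effect.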 Note: potency is the fitted concentration of half-maximal effect. The procedure, abridged: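 Metabolically active cells were quantified by ATP-dependent luminescence (CellTiter-Glo, 15 min at room temperature) following 48 h treatment. Cells had been plated at 500-1,000 per well and settled for 5 h beforehand.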

Experiment [8] can be described thus: qHTS of pediatric cancer cell lines to identify multiple opportunities for drug repurposing: Primary screen for BT-37 cells (AID 1347094).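 For activity change, negative = cytotoxic: series mostly up to about 57 µM; plate controls were DMSO for no effect and bortezomib for full effect.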 Note: potency is the fitted concentration of half-maximal effect. The procedure, abridged:
(§2)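 Quantitative HTS format: each compound titrated (MIPE 11 points from 0.78 nM, NPC 8 points from 0.59 nM) onto cells plated 5 hours earlier. After 48 h at 37 degrees C, CellTiter-Glo luminescence was recorded.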

A short description of experiment [9]: qHTS of pediatric cancer cell lines to identify multiple opportunities for drug repurposing: Primary screen for NB-EBc1 cells (AID 1347095).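 Note: plate controls were DMSO neutral control for no effect and bortezomib for full effect.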 The procedure, abridged:
as §2

In experiment [10] the target is T1, Tyrosine-protein phosphatase non-receptor type substrate 1 (Homo sapiens) + Leukocyte surface antigen CD47 (Homo sapiens). Put plainly: CD47-SIRPalpha protein protein interaction - Alpha assay qHTS validation (AID 1347059).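 Note: bead proximity luminescence from CD47 binding SIRPalpha after compound preincubation with SIRPalpha; % is set by controls: 0 for no effect and ±100 for the full control effect.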 A digest of the protocol:
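SIRPalpha-biotin 25 nM + cpd, 30 min RT, dark; add CD47-His 12.5 nM, 30 min; add Ni-NTA/SAV beads 10 ug/mL, 30 min; AlphaScreen. Buffer PBS pH 7.4 + 0.05% IGEPAL CA-630. Non-biotinylated SIRPalpha as control inhibitor.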

T1 sequence (P78324 whole entry, looked up, the tested form may be a part): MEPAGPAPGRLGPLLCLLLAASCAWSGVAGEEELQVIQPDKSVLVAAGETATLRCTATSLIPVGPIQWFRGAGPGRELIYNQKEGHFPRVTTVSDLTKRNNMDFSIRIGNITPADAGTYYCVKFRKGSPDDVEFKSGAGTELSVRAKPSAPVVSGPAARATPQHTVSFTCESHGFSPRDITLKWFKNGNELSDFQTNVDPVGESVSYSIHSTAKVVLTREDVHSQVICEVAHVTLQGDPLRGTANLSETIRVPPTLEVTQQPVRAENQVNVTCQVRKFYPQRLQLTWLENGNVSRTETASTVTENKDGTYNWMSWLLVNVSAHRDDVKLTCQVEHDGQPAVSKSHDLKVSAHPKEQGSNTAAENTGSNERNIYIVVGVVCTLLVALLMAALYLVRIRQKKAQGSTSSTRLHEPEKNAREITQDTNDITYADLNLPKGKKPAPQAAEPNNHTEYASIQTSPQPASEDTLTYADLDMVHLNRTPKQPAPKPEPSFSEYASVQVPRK
T1 sequence (Q08722 whole entry, looked up, the tested form may be a part): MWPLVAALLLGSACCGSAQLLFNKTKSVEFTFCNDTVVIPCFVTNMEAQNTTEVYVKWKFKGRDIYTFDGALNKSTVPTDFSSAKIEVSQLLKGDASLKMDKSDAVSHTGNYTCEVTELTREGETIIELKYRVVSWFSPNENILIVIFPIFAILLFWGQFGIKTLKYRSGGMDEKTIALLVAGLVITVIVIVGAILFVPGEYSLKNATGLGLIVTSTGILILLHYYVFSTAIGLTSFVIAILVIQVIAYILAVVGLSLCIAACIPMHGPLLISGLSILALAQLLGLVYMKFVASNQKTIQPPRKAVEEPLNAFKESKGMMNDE
Chain of Parathyroid hormone/parathyroid hormone-related peptide receptor (Homo sapiens) (Q03431 whole entry, looked up): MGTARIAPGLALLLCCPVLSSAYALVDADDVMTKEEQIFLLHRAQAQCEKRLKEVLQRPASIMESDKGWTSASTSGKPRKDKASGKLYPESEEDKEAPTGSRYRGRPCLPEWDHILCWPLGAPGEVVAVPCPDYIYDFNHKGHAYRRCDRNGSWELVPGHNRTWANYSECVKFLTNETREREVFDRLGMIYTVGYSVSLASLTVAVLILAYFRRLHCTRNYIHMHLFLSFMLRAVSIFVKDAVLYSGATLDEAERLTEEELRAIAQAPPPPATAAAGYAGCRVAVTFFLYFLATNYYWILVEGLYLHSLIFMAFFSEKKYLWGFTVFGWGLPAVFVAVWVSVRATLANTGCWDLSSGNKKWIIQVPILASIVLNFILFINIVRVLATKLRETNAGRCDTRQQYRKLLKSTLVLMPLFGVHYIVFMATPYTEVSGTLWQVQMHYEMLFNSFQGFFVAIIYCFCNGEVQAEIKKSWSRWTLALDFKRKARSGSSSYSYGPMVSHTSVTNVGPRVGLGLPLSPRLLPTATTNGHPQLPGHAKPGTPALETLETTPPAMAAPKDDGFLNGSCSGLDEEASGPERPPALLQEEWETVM

As for `CCOC(=O)c1cnc2c(cnn2CC)c1NN=C(C)C`, the outcome in [1] and in experiment [2] was inactive. For the same compound, the Potency entry in [3], in experiment [4], in experiment [5], in experiment [6], in experiment [7] and in [8] was “inactive” in each case. Moreover, the Potency entry in [9] was “inactive”.

With `c1cc(CN2CCCCC2)cc(OCCCNc2nc3ccccc3s2)c1`, the outcome in experiment [1] and in experiment [2] was inactive. Moreover, the Potency result in experiment [3], in experiment [4] and in experiment [9] was “inactive” throughout.

For `CCc1c(C)[nH]c2c1C(=O)C(CN1CCOCC1)CC2` (stereo not given), the outcome in [1] and in [2] was inactive. Besides, the Potency result in [4], in experiment [5], in [6], in experiment [7], in [8] and in experiment [9] was “inactive” in each case.

With `CCCCNc1ccc(C(=O)OCCN(C)C)cc1`, the result in experiment [1] and in [2] was inactive. For the same compound, the Potency entry in [3], in experiment [4], in experiment [5], in experiment [6], in [7] and in experiment [8] was “inactive” each time. For the same compound, the Potency entry in experiment [9] was “inactive”.

`COCCCC/C(=N\OCCN)c1ccc(C(F)(F)F)cc1`: the result in [1] and in [2] was inactive. The Potency entry in [3], in experiment [4], in experiment [5], in [8] and in [9] was “inactive” in each case.

Regarding `CC(=O)OCC1=C(C(=O)O)N2C(=O)[C@@H](NC(=O)Cc3cccs3)[C@H]2SC1`, the result in experiment [1] and in experiment [2] was inactive. The Potency result in experiment [3], in experiment [4], in experiment [5], in experiment [6], in experiment [7] and in [8] was “inactive” in each case. Besides, in experiment [9], the Potency result is “inactive”.

As to `c1ccc2c(c1)CCCC2C1=NCCN1` (stereo not given), the outcome in [1] and in experiment [2] was inactive. In addition, the Potency result in experiment [3], in [4], in experiment [5], in [6], in experiment [7] and in experiment [8] was “inactive” each time. For the same compound, the Potency entry in [9] is “inactive”.

As to `Cc1nnc(SCC2=C(C(=O)O)N3C(=O)[C@@H](NC(=O)Cn4cnnn4)[C@H]3SC2)s1`, the outcome in experiment [1] and in experiment [2] was inactive. Further, the Potency entry in experiment [3], in experiment [4], in experiment [5], in experiment [6], in experiment [7] and in [8] was “inactive” throughout. Further, the Potency result in experiment [9] was “inactive”.

In the case of `CN(C)CCCN1c2ccccc2Sc2ccc(C(F)(F)F)cc21`, the compound was classed as inactive in experiment [2]. In [4], the Potency result was “inactive”.

In the case of `CN1CCN(CC(=O)N2c3ccccc3C(=O)Nc3cccnc32)CC1`, the Potency result in experiment [10] was “inactive”. The compound was classed as inactive in experiment [2]. The activity change, negative = cytotoxic is 1.05% [at 4.84 µM] in experiment [4]; 3.45% [at 4.84 µM] in [5]; 5.45% [at 4.84 µM] in [6]; -2.23% [at 4.84 µM] in experiment [7]; 11.8% [at 6.03 µM] in experiment [8]; 16.9% [at 4.84 µM] in experiment [9].

`CC(C)COCC(CN(Cc1ccccc1)c1ccccc1)N1CCCC1` (stereo not given): in experiment [2], the call was inactive. Also, the Potency is 26.6 µM (active) in experiment [6], 16.8 µM (active) in experiment [7] and 27.6 µM (active) in experiment [8].

`NC(=Nc1ccccc1)Nc1ccccc1`: the Potency result in experiment [3], in experiment [4], in experiment [5], in experiment [6], in experiment [7] and in [8] was “inactive” throughout. The Potency result in experiment [9] was “inactive”.

Regarding `CCn1nc(C(=O)O)c(=O)c2cc3c(cc21)OCO3`, the Potency entry in [10], in experiment [3], in experiment [4], in experiment [5], in experiment [6] and in experiment [7] was “inactive” each time. Moreover, the Potency entry in experiment [8] and in experiment [9] was “inactive” in each case. The result in experiment [2] was inactive.

Turning to `CC(C)(C)c1ccc(C(=O)CCCN2CCC(OC(c3ccccc3)c3ccccc3)CC2)cc1`, the Potency entry in [10] and in [3] was “inactive” in each case. For the same compound, in [2], the compound was called inactive. Also, the Potency was 26.6 µM (active) in [5], 21.1 µM (active) in experiment [7] and 27.6 µM (active) in experiment [8].

As for `COC(=O)[C@H]1[C@H]2C[C@@H]3c4[nH]c5cc(OC)ccc5c4CCN3C[C@H]2C[C@@H](OC(=O)c2cc(OC)c(OC)c(OC)c2)[C@@H]1OC`, the compound was classed as inactive in [2]. The Potency entry in experiment [3], in experiment [5], in [8] and in experiment [9] was “inactive” in each case.

In the case of `Cc1nc2ccccn2c(=O)c1CCN1CCC(C(=O)c2ccc(F)cc2)CC1`, the Potency result in experiment [10], in experiment [3], in [4], in experiment [5], in experiment [8] and in experiment [9] was “inactive” each time. In addition, the compound was classed as inactive in experiment [2].

As for `CCO/C([O-])=N/c1c[n+](N2CCOCC2)no1`, the compound was classed as inactive in [2]. The Potency result in experiment [4], in experiment [5], in experiment [6], in experiment [7], in experiment [8] and in experiment [9] was “inactive” each time.

As for `CCCCOCCOCCOCc1cc2c(cc1CCC)OCO2`, the Potency result in experiment [4], in experiment [5], in [6], in [7], in experiment [8] and in [9] was “inactive” each time.

In the case of `C[C@]12C=CC(=O)C=C1CC[C@H]1[C@@H]3C[C@@H](O)[C@](O)(C(=O)CO)[C@@]3(C)C[C@H](O)[C@@]12F`, the result in experiment [2] was inactive. Besides, the Potency result in [4], in experiment [5], in [6], in experiment [7], in experiment [8] and in experiment [9] was “inactive” in each case.

As to `CCN(CC)CCNC(=O)c1cc(S(C)(=O)=O)ccc1OC`, the Potency entry in experiment [10], in experiment [3], in [4], in experiment [5], in experiment [6] and in [7] was “inactive” in each case. Besides, the Potency entry in [8] and in [9] was “inactive” throughout. Moreover, the compound was called inactive in experiment [2].

As to `NS(=O)(=O)c1cc2c(cc1Cl)NC(C1CC3C=CC1C3)NS2(=O)=O` (stereo not given), the Potency entry in experiment [10], in experiment [4], in [5], in experiment [6], in experiment [7] and in experiment [8] was “inactive” throughout. The Potency result in experiment [9] was “inactive”. Moreover, in [2], the compound was classed as inactive.
